Source: PubChem (National Center for Advancing Translational Sciences (NCATS))
HepG2 viability: HepG2 cytotoxicity, counter-screen for TGF-b inhibitors. HepG2 CAGA-GFP viability, ATP luminescence, 18 h. Potency, µM (top dose mostly 46.1 µM), actives largely listed as cytotoxic. hit rate 0.76% among 410,000
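HepG2 CAGA-GFP cells (1000/well, DMEM with 1% FBS) received compound, then TGF-beta at 500 pg/mL final, and were incubated 18 hours at 37 degrees C. Viability was read by CellTiter-Glo luminescence. Media-only wells were set as complete cell-killing and DMSO as no toxicity.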
TGFb inhibitor: blocks TGF-b signaling; hit rate 1.2% among 410,000; Potency, µM (titrated, usually from 46.1 µM), hits mostly inhibitors; HepG2 CAGA-GFP TGF-b/SMAD3 reporter, GFP fluorescence, 18 h; TGF-beta stimulated, 500 pg/mL final; further: nearly all actives have a fitted effect of over 65% in size
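Cell-based qHTS in HEPG2 carrying a CAGA-GFP Smad reporter; compounds added before 500 pg/mL final TGF-beta, 18 h incubation at 37 degrees C, GFP fluorescence quantified per cell by imaging cytometry.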
S2 tox: viability counter-screen for ATXN expression inhibitors | AID 651635 | S2 cells (HEK-293 line with an ATXN2-luciferase reporter) viability, CellTiter-Fluor protease fluorescence, 24 h | Potency, µM (top dose mostly 56.7 µM), usual class: cytotoxic | hit rate 0.49% among 400,000; further: nearly all actives have a fitted effect of over 40% in size
ATXN2 expr inh: reduces ATXN2 reporter expression in HEK-293 cells | HEK-293 ATXN2-luciferase reporter, luminescence, 24 h | Potency, µM (series often up to 57 µM), most hits filed as inhibitors | hit rate 0.72% among 360,000 | AID 1745845; further: nearly all actives have a fitted effect of over 55% in size
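qHTS (up to 57 uM final) was run with 24 h compound exposure of reporter cells at 37 °C. Each well was multiplexed: SteadyGlo luminescence measured ATXN2-luciferase expression after a fluorogenic Gly-Phe-AFC viability readout (25 uM final).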
DT40 TDP1 CPT: DT40-hTDP1 cell growth loss with CPT; chicken DT40 Tdp1-/-;hTDP1 cells + 20 nM CPT, ATP luminescence, 48 h; Potency, µM (titrated, usually from 46.2 µM), most hits filed as inhibitors; hit rate 12% among 420,000; AID 686979; further: nearly all actives have a fitted effect of over 55% in size
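Chicken DT40 Tdp1-/- cells complemented with human TDP1, 400 cells/well, exposed to compounds plus 20 nM camptothecin for at least 48 h at 37 C; viability read as ATP content by CellTiter-Glo luminescence.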
DT40 TDP1 no CPT: qHTS for Inhibitors of human tyrosyl-DNA phosphodiesterase 1 (TDP1): qHTS in cells in absence of CPT; AID 686978, 2013; DT40 Tdp1-/- hTDP1 cells, no CPT, ATP luminescence, 48 h; hit rate 15% among 420,000; Potency, µM (highest dose often 46.2 µM), actives largely listed as inhibitors; further: nearly all actives have a fitted effect of over 55% in size
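Camptothecin absent (DMSO only). Human TDP1-complemented DT40 knockout cells, 400 cells/well, 37 °C for minimum 48 hr; ATP measured via CellTiter-Glo, 30 min dark incubation, luminescence.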
Large screens that a line does not name were inactive; ! = repeats disagree. The list is not random: actives were taken first. Their share in the collection is about 17%. The call rests on the fitted dose curve; in most records, active means well fitted curve in the direction sought with a large enough effect; inconclusive means small, poorly fitted or top-dose-only effect, or another doubt; inactive means no such curve, though single readings can be large; an effect the other way counts as inactive or inconclusive.

CCC(C)/C(C)=N/NC(=O)CSc1nc2ccccc2[nH]1 (stereo unspecified)	none
COc1cc2c(cc1OC)CN(C(=O)c1cccc([N+](=O)[O-])c1)CC2	DT40 TDP1 CPT 26µM, DT40 TDP1 no CPT inconclusive
Cc1ccc(S(=O)(=O)N(CC(=O)Nc2cccnc2)c2cc(Cl)ccc2C)cc1	TGFb inhibitor inconclusive, S2 tox inconclusive, DT40 TDP1 CPT 16µM, DT40 TDP1 no CPT 18µM
Cc1ccccc1Oc1nc2c(C)cccn2c(=O)c1/C=C(\C#N)C(=O)Nc1c(C)n(C)n(-c2ccccc2)c1=O	TGFb inhibitor inconclusive, DT40 TDP1 CPT 21µM, DT40 TDP1 no CPT 21µM
Cn1c2ccccc2c2ccc3c(c21)C(=O)C=CC3=O	S2 tox 6µM, ATXN2 expr inh inconclusive, DT40 TDP1 CPT 0.41µM, DT40 TDP1 no CPT 0.52µM
CCc1ccc(NC(=O)CC2C(=O)N(c3cccc(C)c3)C(=O)N2C2CC2)cc1 (stereo unspecified)	none
COc1ccc(NC(=O)/C(C#N)=C/c2ccc(-c3ccccc3C(=O)O)o2)cc1	S2 tox inconclusive
COC(=O)Cc1ccc(NC(=S)N2CCN(c3ccc(F)cc3)CC2)cc1	DT40 TDP1 CPT 12µM, DT40 TDP1 no CPT 5.2µM
CCOC(=O)C1(Cc2ccc(Cl)cc2)CCN(Cc2nccn2CC)CC1	DT40 TDP1 CPT 20.6µM, DT40 TDP1 no CPT inconclusive
Cc1ccc2c(c1)c1c(c(=O)n(-c3ccccc3C)c(=O)n1CC(=O)c1ccc(Cl)cc1)n2C	DT40 TDP1 CPT inconclusive, DT40 TDP1 no CPT inconclusive
CC1(C(=O)Nc2cnc3ccccc3c2)CCN1Cc1ccc2ccccc2c1 (stereo unspecified)	TGFb inhibitor inconclusive, S2 tox inconclusive, ATXN2 expr inh inconclusive, DT40 TDP1 CPT 14.6µM, DT40 TDP1 no CPT inconclusive
COc1ccc(C2CC(c3cc(Br)ccc3F)n3nnnc3N2)cc1 (stereo unspecified)	DT40 TDP1 CPT inconclusive, DT40 TDP1 no CPT inconclusive
Cn1nc(C(=O)NNC(=O)CCOc2ccc(C(C)(C)C)cc2)c2ccccc2c1=O	DT40 TDP1 no CPT inconclusive
Clc1ccc(-c2ccc(/C=N/Nc3nncc(-c4ccccc4)n3)o2)cc1	S2 tox inconclusive, DT40 TDP1 CPT inconclusive, DT40 TDP1 no CPT inconclusive
O=C1C(C=Nc2ccccc2O)=C(O)c2ccccc21	DT40 TDP1 CPT 3.26µM, DT40 TDP1 no CPT 1.3µM
COc1ccc(CC(N)c2csc(Nc3ncccn3)n2)cc1 (stereo unspecified)	S2 tox inconclusive, DT40 TDP1 CPT 4.61µM, DT40 TDP1 no CPT 6.51µM
COc1ccccc1C(=O)Nc1ccc(Cc2ccncc2)cc1	TGFb inhibitor inconclusive, DT40 TDP1 CPT inconclusive, DT40 TDP1 no CPT 21µM
CCN(c1ccccc1)S(=O)(=O)c1ccc(Cl)c(NC(=O)Nc2ccc(Cl)cc2C#N)c1	TGFb inhibitor inconclusive, DT40 TDP1 CPT 16µM, DT40 TDP1 no CPT 16µM
COc1ccc(C2CC(C(F)(F)F)n3nc(C(=O)N(C)Cc4cn(C)nc4C)c(Cl)c3N2)cc1 (stereo unspecified)	DT40 TDP1 CPT inconclusive, DT40 TDP1 no CPT 18µM
Cc1ccc(-c2nc(C(=O)NCCCN3CCOCC3)cc3c2[nH]c2ccccc23)cc1	S2 tox inconclusive, ATXN2 expr inh inconclusive, DT40 TDP1 CPT 3.3µM, DT40 TDP1 no CPT 3.3µM
CCOC(=O)c1ccc(NS(=O)(=O)c2c(C)[nH]c(C)c2C(=O)N2CCCCC2)cc1	DT40 TDP1 CPT inconclusive
COc1cc2c(cc1OC)CN(C(=O)/C=C/c1ccc([N+](=O)[O-])cc1)CC2	DT40 TDP1 CPT 18µM, DT40 TDP1 no CPT 16µM
O=C1CC(c2ccccc2)CC2=C1C1(CCCC1)N=C(Nc1nc3ccccc3o1)N2 (stereo unspecified)	none (no result: DT40 TDP1 CPT, DT40 TDP1 no CPT)
OC(c1cccc(Cl)c1)c1nc(-c2ccc3c(c2)OCO3)cs1 (stereo unspecified)	DT40 TDP1 CPT inconclusive, DT40 TDP1 no CPT inconclusive
COc1ccc2c(c1)-c1nc(-n3ncc(C(=O)NCC4CCCN(C)C4)c3C3CC3)ncc1CC2 (stereo unspecified)	none (no result: HepG2 viability, TGFb inhibitor, ATXN2 expr inh)
CC[C@]12CCCN3CCc4c(n(c5ccccc45)C(=O)C1)[C@H]32	DT40 TDP1 CPT 10.6µM, DT40 TDP1 no CPT 9.44µM (no result: HepG2 viability, TGFb inhibitor, S2 tox, ATXN2 expr inh)
O=c1c2sc3ccccc3c2n(Cc2cccc(C(F)(F)F)c2)c(=O)n1Cc1ccccc1	DT40 TDP1 CPT inconclusive, DT40 TDP1 no CPT inconclusive
Cc1cc2c(c(C)c1Br)C(c1ccc3c(c1)OCO3)CC(=O)O2 (stereo unspecified)	TGFb inhibitor 20µM
COC(=O)c1cc(NC(=O)c2cc(C(C)(C)C)nn2Cc2ccc(F)cc2)ccc1N1CCOCC1	TGFb inhibitor inconclusive, S2 tox inconclusive, DT40 TDP1 CPT inconclusive, DT40 TDP1 no CPT 18.4µM (no result: ATXN2 expr inh)
CC1CCN(c2ccc3c(c2)S(=O)(=O)c2cccc(C(=O)NCc4ccc(F)cc4)c2C3=O)CC1	DT40 TDP1 CPT inconclusive, DT40 TDP1 no CPT inconclusive
CC(C)(C)c1ccccc1NC(=O)CSc1nc(-c2cccs2)cc(C(F)(F)F)n1	TGFb inhibitor inconclusive, DT40 TDP1 CPT 20.6µM, DT40 TDP1 no CPT inconclusive
COc1ccccc1CCNC(=O)C(=O)NCC(c1cccnc1)N1CCN(c2ccccc2)CC1 (stereo unspecified)	S2 tox inconclusive, ATXN2 expr inh inconclusive, DT40 TDP1 CPT 12µM, DT40 TDP1 no CPT 12µM
CN(Cc1ccccc1)C(=O)c1nc2ccccn2c1CN1CCC(N2CCOCC2)CC1	none
CCc1ccc(-c2cc(C)no2)cc1S(=O)(=O)Nc1cc(OC)c(OC)c(OC)c1	TGFb inhibitor inconclusive, DT40 TDP1 CPT 16.4µM, DT40 TDP1 no CPT 16.4µM (no result: S2 tox, ATXN2 expr inh)
O=C1/C(=C\c2cccnc2)SC(=S)N1C1CCS(=O)(=O)C1 (stereo unspecified)	S2 tox inconclusive, ATXN2 expr inh inconclusive, DT40 TDP1 CPT 3.66µM, DT40 TDP1 no CPT 18.4µM
O=[N+]([O-])c1ccc(-c2nc3ccc([N+](=O)[O-])cc3[nH]2)cc1	TGFb inhibitor inconclusive, S2 tox inconclusive, DT40 TDP1 CPT 13µM, DT40 TDP1 no CPT 9.2µM
Cc1cc(-c2ccc(C)c(S(=O)(=O)Nc3cccc(C)n3)c2)on1	DT40 TDP1 no CPT inconclusive (no result: S2 tox, ATXN2 expr inh)
CCC(C)N1C(=O)CCC1C(=O)O (stereo unspecified)	none
Cc1ccc(CN(C)C(=O)CSc2nnc3n2CCCCC3)c(C)c1	DT40 TDP1 no CPT inconclusive
COc1ccc(N2C(=O)[C@@H]3[C@H](C2=O)[C@H]2c4ccccc4C=CN2[C@@H]3C(C)=O)cc1	DT40 TDP1 CPT inconclusive, DT40 TDP1 no CPT 16µM
COc1ccc(OCCN2C(=O)c3cccc(N)c3C2=O)cc1	none
COc1ccccc1N1CCN(CC(=O)Nc2c(C)n(C)n(-c3ccccc3)c2=O)CC1	none
O=C(NCc1cccc(OC(F)(F)F)c1)C1CCC(=O)N(Cc2cccc(F)c2)C1 (stereo unspecified)	none
C=CCNC(=O)N1CCC(c2nc3ccccc3s2)CC1	none
C[C@H](NC(=O)OCc1ccccc1)C(=O)N[C@@H](Cc1c[nH]c2ccccc12)C(=O)O	none
CN(C)c1ccc(C(=O)N2CCCC(Cn3cc(C(=O)N4CCCC4)nn3)C2)cc1 (stereo unspecified)	none (no result: HepG2 viability, TGFb inhibitor, ATXN2 expr inh)
